From PubChem BioAssay AID687036 (The Scripps Research Institute Molecular Screening Center, 2013)
Screen size: about 3,300 compounds; about 1,400 (42%) were called active.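 How the source made its calls: active means mean inhibition across replicates above the hit cutoff derived for the earlier primary screen (cut at about 22% in these data); inactive means the rest.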 The set was probably picked from earlier hits. The entries come from a sample that favours actives as a whole.

The molecules below were run against Protein arginine N-methyltransferase 1 (Homo sapiens) (UniProt Q99873) (assay: human PRMT1 activity-probe blockers, retest – biochemical, fluorescence polarization, triplicate, confirmation (AID 687036)). Details: recombinant His-PRMT1, activity-based probe fluorescence polarization; at 2.79 µM; active compounds read high.
Sequence of Protein arginine N-methyltransferase 1 (Homo sapiens) (Q99873 whole entry, looked up): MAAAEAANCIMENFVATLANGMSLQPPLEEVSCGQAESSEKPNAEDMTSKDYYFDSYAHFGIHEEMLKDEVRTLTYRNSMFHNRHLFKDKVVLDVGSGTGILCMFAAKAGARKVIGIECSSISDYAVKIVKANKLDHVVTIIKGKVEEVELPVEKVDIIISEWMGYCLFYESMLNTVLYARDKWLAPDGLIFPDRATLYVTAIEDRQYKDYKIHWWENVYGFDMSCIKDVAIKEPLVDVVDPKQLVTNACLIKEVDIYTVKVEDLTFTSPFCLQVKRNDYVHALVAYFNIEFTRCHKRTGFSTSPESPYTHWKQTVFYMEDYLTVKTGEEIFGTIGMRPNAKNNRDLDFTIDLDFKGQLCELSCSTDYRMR

| SMILES | inhibition |
| --- | --- |
| O=C1NC(=O)N(Cc2ccco2)C(=O)/C1=C\c1ccc(-c2ccc(F)cc2)o1 | 52.9% (active) |
| COc1ccc(N2C(=O)/C(=C/c3ccco3)C(=O)NC2=S)cc1 | 75.2% (active) |
| CCOC(=O)CC(SP1(=S)OCC2(CCCCO2)C(C2CCCCO2)O1)C(=O)OCC (stereo unspecified) | 60.2% (active) |
| Cc1cc(N2CCNC[C@@H]2C)ccc1N1CC[C@H](O)C1 | 4.59% (inactive) |
| O=C1N=c2ccccc2=C/C1=C\c1c(O)[nH]c(=S)[nH]c1=O | 55.4% (active) |
| Cc1cc(/C=C2/C(=O)NC(=O)N(Cc3ccco3)C2=O)c(C)n1-c1ccc(C(=O)O)cc1 | -1.23% (inactive) |
